Reference: PubChem BioAssay AID485367 (National Center for Advancing Translational Sciences (NCATS), 2010)
Several values for one entry are separate records, joined by “and”; a condition that tells them apart may be missing. Equal entries are not always repeated. About 560 (0.17%) of roughly 330,000 compounds were called active. About 1% were inconclusive and are not listed. This excerpt belongs to a sample that is enriched for actives. A number with no mark means an inactive call. The call rests on the fitted dose curve; in most records, active means well fitted inhibition curve with a large enough effect; inconclusive means small, poorly fitted or top-dose-only effect, or effect the other way; inactive means flat fitted curve, though single readings scatter.

biological target: ATP-dependent 6-phosphofructokinase (Trypanosoma brucei brucei) (UniProt O15648); assay: qHTS Assay to Find Inhibitors of T. brucei phosphofructokinase; further: nearly all actives have a fitted effect of over 60% in size;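 on activity, negative = inhibition: 0% = uninhibited 1x PFK enzyme wells and -100% = no-enzyme wells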; details: T. brucei PFK, ADP-Glo luminescence; series mostly up to 57.5 µM; activity, negative = inhibition: at the top concentration
Sequence (O15648 whole entry, looked up): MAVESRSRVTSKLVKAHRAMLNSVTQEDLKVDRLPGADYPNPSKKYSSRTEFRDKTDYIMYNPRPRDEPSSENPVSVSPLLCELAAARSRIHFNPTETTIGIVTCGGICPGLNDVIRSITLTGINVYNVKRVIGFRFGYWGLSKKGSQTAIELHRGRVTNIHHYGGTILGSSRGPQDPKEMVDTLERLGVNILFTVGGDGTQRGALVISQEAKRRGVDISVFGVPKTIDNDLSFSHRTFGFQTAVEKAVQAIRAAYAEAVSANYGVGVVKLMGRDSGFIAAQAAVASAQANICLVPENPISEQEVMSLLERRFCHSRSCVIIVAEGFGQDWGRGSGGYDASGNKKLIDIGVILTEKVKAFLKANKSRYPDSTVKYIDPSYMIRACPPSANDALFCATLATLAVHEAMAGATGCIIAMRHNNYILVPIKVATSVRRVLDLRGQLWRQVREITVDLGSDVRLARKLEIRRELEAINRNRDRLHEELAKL
In short: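 PFK 1.25 nM, F6P 0.5 mM, ATP 0.1 mM, 0.1 M TEA pH 8.0, 5 mM MgCl2, 0.01% Tween20, 0.1% BSA; 45 min RT. ADP-Glo readout. qHTS titration up to 57 uM; curves fitted, compounds curve-classed.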
Potency means the concentration at half of the fitted maximal effect.

| Compound | activity, negative = inhibition | Potency |
| --- | --- | --- |
| NS(=O)(=O)c1ccc(CCNC(=S)Nc2ccc(S(N)(=O)=O)cc2)cc1 | -9.91% | – |
| O=C(COC(=O)c1cccc(Cl)c1)Nc1ccc2[nH]c(=O)[nH]c2c1 | -4.67% | – |
| Cc1ccc2c(c1)N(S(=O)(=O)c1cc(-c3cc(C)no3)ccc1C)CCO2 | -4.63% | – |
| Cc1ccc(C(CC(=O)O)NC(=O)c2ccc(S(=O)(=O)N3CCCC3)cc2)cc1 (stereo not given) | -3.41% | – |
| COc1cccc(S(=O)(=O)NCc2ccc(C(=O)NCc3ccccn3)cc2)c1 | -1.83% | – |
| C/C(=N/N1CCN(Cc2cccc3ccccc23)CC1)c1cccnc1 | 6.89% | – |
| Cc1nn(Cc2ccc(Cl)c(Cl)c2)c(C)c1NC(=O)c1cc(C2CC2)on1 | – | 9.53 µM (active) |
| COc1ccc(CNC(=O)C(NS(=O)(=O)c2cccc3nsnc23)C(C)C)cc1 (stereo not given) | -7.82% | – |
| CCOc1cc(CNn2c(C)nnc2SCC(=O)NC(C)(C)C)ccc1OCC(=O)NC(C)(C)C | -0.0385% | – |
| O=C(CCN1C(=O)C2C3C=CC(C3)C2C1=O)Oc1ccc2ccccc2c1 (stereo not given) | 2.74% | – |
| O=C(c1ccccn1)c1ncc(C(F)(F)F)cc1Cl | -1.9% | – |
| COC(=O)CNC(=O)c1ccc2c(c1)S(=O)(=O)c1ccccc1C2=O | -1.45% | – |
| Cc1ccc(-c2nn(-c3ccccc3)cc2C(=O)NCCCN2CCCC2=O)cc1 | 4.23% | – |
| Cc1cccc(CCNS(=O)(=O)c2ccc(S(=O)(=O)NC3CCCC3)cc2)c1 | 0.864% | – |
| Nc1ccccc1SC(C[N+](=O)[O-])c1ccccc1 (stereo not given) | – | 13.5 µM (active) |
| COc1cc(N2C(=O)CSC2=S)cc(OC)c1OC | -8.25% | – |
| O=S(=O)(NC1CC1)c1ccc(F)c(F)c1 | 0.12% | – |
| CCc1ccc(Nc2nnc(SCC(=O)c3ccc4c(c3)NC(=O)CO4)s2)cc1 | -3.38% | – |
| CCN(CC)CCCSc1nc2ccccc2s1 | -6.96% | – |
| CC(=O)NCc1ccc(-c2csc(NC(=O)CCCc3nc4ccccc4c(=O)[nH]3)n2)cc1 | 1.84% | – |
| C=CCn1cc(-c2cccc(C(F)(F)F)c2)cc(C#N)c1=O | -1.02% | – |
| O=C(COC(=O)CNS(=O)(=O)c1ccccc1)NC12CC3CC(CC(C3)C1)C2 | -2.55% | – |
| CCOc1ccc(N2C(=O)CSC2=NC#N)cc1 | 1.09% | – |
| O=C(c1ccccc1)c1cc(-c2ccccn2)c(N2CCOCC2)s1 | 1.02% | – |
| Nn1c(SCC(=O)Nc2ccc3c(c2)CCC3)nnc1C1CC1 | 2.26% | – |
| NC(=O)c1ccc(Nc2ccc3nonc3c2[N+](=O)[O-])cc1 | 0.218% | – |
| Cc1cc(Nc2cccc(F)c2)n2ncnc2n1 | -1.14% | – |

| Compound | activity, negative = inhibition | Potency |
| --- | --- | --- |
| O=[N+]([O-])c1ccc(N2CCN(c3ccc(O)cc3)CC2)c(Cl)c1 | 2.76% | – |
| Cc1ccc(N2C(=O)C(CC(=O)Nc3cccc(F)c3)N(CCc3ccncc3)C2=O)cc1 (stereo not given) | -1.36% | – |
| C=CCn1c(C23CC4CC(CC(C4)C2)C3)n[nH]c1=S | -0.991% | – |
| O=C(Nc1cc(C(F)(F)F)ccc1Cl)c1cc2nc3c(c(C(F)(F)F)n2n1)CCCC3 | -1.59% | – |
| CCOCCOC(=O)C1=C(C)N(C)C(=O)NC1c1ccccc1F (stereo not given) | 0.633% | – |
| N/C(=N\OC(=O)Nc1ccc(Cl)c(Cl)c1)c1ncc(C(F)(F)F)cc1Cl | – | 13.5 µM (active) |
| Cc1ccnc(NC(=O)c2ccc(Cl)c([N+](=O)[O-])c2)c1 | -21.5% | – |
| COc1ccc(NC(=O)Cn2cc(C(=O)c3ccncc3)c(=O)c3cc(C)ccc32)cc1Cl | -0.896% | – |
| O=C(O)CCN=C1CCc2ccccc2N1 | 1.34% | – |
| CC(C)c1ccc(NC(=O)Cn2ncc3ccccc32)cc1 | 2.07% | – |
| CN1CCN(C(=O)c2ccc(NS(=O)(=O)c3ccccc3)cc2)CC1 | -0.0214% | – |
| Cc1cccc(N=C2NC(=O)CS2)c1C | 1.01% | – |
| CCOc1ccc(Oc2nc(C)cc(OC)n2)nn1 | -6.66% | – |
| Cc1ccnc(-n2sc3ccccc3c2=O)n1 | – | 7.57 µM (active) |
| O=c1[nH]c(=S)[nH]c2[nH]c(=S)[nH]c12 | – | 16.9 µM (active) and 13.5 µM (active) |
| COC(=O)CN1C(=O)N/C(=C/c2ccc(OC)c(C)c2OC)C1=O | -0.685% | – |
| Cc1c(CCO)c(=O)n(-c2ccccc2)n1S(=O)(=O)c1ccc(F)cc1 | 2% | – |
| O=C(NCc1ccc(Cl)c(Cl)c1)c1cccnc1 | – | 23.9 µM (active) |
| CCCCN1C(=O)C(C)=C(C)C1OCCc1ccc(OC)c(OC)c1 (stereo not given) | -0.0022% | – |
| CCCCNC(=O)OCCSCCS(=O)(=O)c1ccc(Cl)cc1 | -7.12% | – |
| CCOc1cc(/C=N/n2cnnc2)c(Br)cc1O | -1.74% | – |
| CCN(CC(=O)Nc1cccc(S(=O)(=O)N2CCCCC2)c1)Cc1ccccc1 | 3.5% | – |
| O=C(COC(=O)/C=C/c1ccc(OC(F)F)cc1)NC1CCCCC1 | 6.89% | – |
| Cc1cc(NS(=O)(=O)c2ccc(NC(=O)C(C)Oc3cccc(C)c3C)cc2)nc(C)n1 (stereo not given) | -5.56% | – |
| COc1cccc(N=c2oc3c(C)ncc(CO)c3cc2C(N)=O)c1 | -0.59% | – |
| CC(NC(=O)c1ccc(S(=O)(=O)Nc2ccccc2)cc1)c1ccc(S(N)(=O)=O)cc1 (stereo not given) | 4.34% | – |
| CCOC(=O)c1cnc(SC)nc1Sc1ccc(Cl)cc1Cl | -2.53% | – |

| Compound | activity, negative = inhibition | Potency |
| --- | --- | --- |
| COc1ccc(N2CCN(S(=O)(=O)c3ccc4c(c3)NC(=O)C(C)C(=O)N4)CC2)cc1 (stereo not given) | -3.57% | – |
| Cc1nc(N)nc(SCc2ccc([N+](=O)[O-])cc2)c1N | – | 13.5 µM (active) |
| CCOC(=O)C1C(=O)C=C(c2ccc(OC)cc2)CC1c1ccco1 (stereo not given) | 1.24% | – |
| Cc1cccc(NS(=O)(=O)c2cc(Cl)ccc2Cl)n1 | -0.981% | – |
| O=C(COc1ccc([N+](=O)[O-])cc1Cl)Nc1ccc2[nH]c(=O)[nH]c2c1 | -0.514% | – |
| Cc1ccc(C(C[N+](=O)[O-])c2c(C)cc3ccccn23)cc1 (stereo not given) | -0.525% | – |
| CCOC(=O)c1c(/N=C/C2C(=O)CC(C)(C)CC2=O)sc(C)c1C | 2.63% | – |
| O=C1CSc2ccc(C(=O)NCc3ccccn3)cc2N1 | -9.69% | – |
| C=CCOc1ccc(/C=C/C(=O)OCC(=O)NC2CCCCCC2)cc1 | 1.83% | – |
| COc1ccc(C)cc1NC(=O)CCS(=O)(=O)c1cccc2nonc12 | 0.301% | – |
| CCOC(=O)c1ccccc1NC(=O)CSc1nc2ccccc2c(=O)[nH]1 | 0.653% | – |
| O=C(CN1C(=O)NC2(CCCC2)C1=O)Nc1ccc(F)c(F)c1F | -0.645% | – |
| O=C(Nc1ccncc1)c1ccc([N+](=O)[O-])cc1Cl | -2.98% | – |
| CCOc1ccc(/C=C/C(=O)N(CC)CC(=O)NCc2cccs2)cc1OC | 0.107% | – |
| CCc1ccc(N(CC)c2ncnc3nc[nH]c23)cc1 | -1.92% | – |
| O=C(Nc1nnc(Cc2ccc(Cl)cc2)s1)c1cccnc1 | -6.39% | – |
| O=C(COC(=O)c1cc(=O)[nH]c2ccccc12)NCc1cccc(Cl)c1 | -11.9% | – |
| Cc1ccc(C(=O)COC(=O)c2cccc(N3C(=O)c4c(C)nc5ccccc5c4C3=O)c2)cc1C | -6.05% | – |
| CCCCc1nnc(NC(=O)CS(=O)(=O)Cc2ccccc2)s1 | 4.44% | – |
| CC(C)(C)NC(=O)NC(=O)COC(=O)Cc1c(F)cccc1Cl | -0.983% | – |
| COCc1ccc(C(=O)N2CCc3c([nH]c4ccccc34)C2c2ccccn2)s1 (stereo not given) | -0.831% | – |
| CCOc1ccc(NCCC(=O)c2ccc3c(c2)OCO3)cc1 | 0.639% | – |
| COc1cnc(SCc2ccc(Cl)c(Cl)c2)nc1Cl | – | 26.9 µM (active) |
| Cc1ccc(CN(C)Cc2cc(=O)oc3cc(C)c(Cl)cc23)cc1 | 0.644% | – |
| CC1CCC(NS(=O)(=O)c2ccc3c(c2)n(C)c(=O)c(=O)n3C)CC1 (stereo not given) | 1.11% | – |
| CC(C)c1ccc(N2CCN(C(=O)c3ccccc3NC(=O)/C=C(\C(=O)O)c3ccccc3)CC2)cc1 | 0.784% | – |
| N/C(=N\OC(=O)CCCC(=O)O)c1ncc(C(F)(F)F)cc1Cl | 0.924% | – |

| Compound | activity, negative = inhibition | Potency |
| --- | --- | --- |
| O=C(CSc1nnc(N2CCOCC2)n1-c1cccc(F)c1)N1CCN(c2ccccn2)CC1 | -1.48% | – |
| O=C(CC1C(=O)NCCN1CC(c1ccccc1)c1ccccc1)NCC1CCOCC1 (stereo not given) | -13.1% | – |
| Cn1c(=O)c([N+](=O)[O-])c(Oc2ccccc2)c2ccccc21 | 4.66% | – |
| Cc1ccc(OCCCCc2c(C)n[nH]c2C)cc1 | 0.85% | – |
| Cc1cc([N+](=O)[O-])nn1Cc1ccc(F)cc1 | -3.17% | – |
| NCCN1CCN2C(=O)CN(C(=O)c3ccccc3)CC12 (stereo not given) | 0.907% | – |
| Cn1nc(C(F)(F)F)cc1-c1ccc(/C=C(\C#N)C(=O)c2cccc(C(F)(F)F)c2)s1 | -2.17% | – |
| Cc1cccc(NC(=S)Nc2ccc(Cl)c(Cl)c2)c1 | – | 10.7 µM (active) |
| CC(C)(C)OC(=O)C[C@@H]1C/C=C\C[C@@H](CC(=O)N[C@@H](CO)Cc2ccccc2)C(=O)N2CCC[C@H]2COC1=O | -0.476% | – |
| COc1ccccc1NS(=O)(=O)N(C)C | 0.142% | – |
| N=C1/C(=C/c2cccn2-c2cccc([N+](=O)[O-])c2)C(=O)N=C2SC=CN12 | 3.77% | – |
| CCCCC(CC(C)O)c1n[nH]c(=S)n1-c1ccccc1 (stereo not given) | 1.94% | – |
| NS(=O)(=O)c1ccc(NC(=S)NC(=O)c2cccc(Br)c2)cc1 | 0.423% | – |
| Cn1c2cc(B(O)O)sc2c2cnn(Cc3ccccc3F)c(=O)c21 | -19.7% | – |
| O=[N+]([O-])c1c(NCCO)cc(Sc2nc3ccccc3s2)c2nonc12 | – | 6.01 µM (active) |
| Nc1nnc(SCC(=O)NC2CCCc3ccccc32)s1 (stereo not given) | -3.89% | – |
| S=c1[nH]c2ccccc2c2ccccc12 | -0.408% | – |
| Cc1c(C)c(C)c2[nH]c(=S)[nH]c2c1C | 4.32% | – |
| Nc1ccc(Nc2cc(O)c3ncccc3c2)cc1 | -7.91% | – |
| CCCCn1c(N)c(N(Cc2ccccc2OC)C(=O)COc2cc(C)ccc2Cl)c(=O)[nH]c1=O | 24.8% | – |
| CC(C)[C@H](NC(=O)N1CCn2c1nc1ccccc12)C(=O)NCCc1ccccc1 | 10.6% | – |
| NC(=O)c1ncc(C(F)(F)F)cc1Oc1ccc(F)cc1 | 2.27% | – |
| NC(=O)Nc1ccccc1C(=O)NCCc1ccccc1 | -28.3% | – |
| CN(CC(=O)Nc1ccc(F)c(F)c1F)C(=O)C1CC(=O)N(C2CCCC2)C1 (stereo not given) | 2.52% | – |
